The nature of test [1]: A CellTox Green Cytotoxicity Assay to monitor cytotoxicity in HEK293 cells - 32 hour (AID 1224881). Note: nearly all actives have a fitted effect of over 40% in size. In a few lines:
(§1)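 HEK293 cells premixed with CellTox Green dye were seeded at 600 cells/well and left 5 h at 37 C/5% CO2 before pin transfer of 23 nL compound in DMSO. Fluorescence from dye bound to dead-cell DNA was read during 40 h treatment.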

Test [2] can be described thus: A CellTox Green Cytotoxicity Assay to monitor cytotoxicity in HepG2 cells - 0 hour (AID 1224882). Note: nearly all actives have a fitted effect of over 35% in size. The gist of the method: (§2)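 HepG2 cells were seeded together with the CellTox Green dye at 600 cells/well, left 5 h at 37 C/5% CO2, then given compounds in DMSO. Fluorescence from dye bound to dead-cell DNA was read repeatedly over 40 h of treatment at 37 C.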
A short description of test [3]: A CellTox Green Cytotoxicity Assay to monitor cytotoxicity in HepG2 cells - 32 hour (AID 1224883). Note: nearly all actives have a fitted effect of over 50% in size. Note: potency is the fitted concentration of half-maximal effect. The gist of the method: as §2
Test [4] in a line: A CellTox Green Cytotoxicity Assay to monitor cytotoxicity in HEK293 cells - 8 hour (AID 1224884). Note: nearly all actives have a fitted effect of over 35% in size. In a few lines: as §1
Test [5] is described as follows: qHTS RealTime-Glo MT Cell Viability Assay in HEK293 cells - 24 hour (AID 1224886). Note: top concentration of the series differs between compounds; nearly all actives have a fitted effect of over 50% in size. In a few lines:
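HEK293 cells seeded with NanoLuc/prosubstrate reagent, rested 5 h at 37 C, then dosed and kept at 37 C up to 40 h. Nonlytic real-time luminescence from viable cells read at 0, 8, 16, 24, 32 and 40 h.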

Test [6] in a line: qHTS RealTime-Glo MT Cell Viability Assay in HEK293 cells - 8 hour (AID 1224887). Note: top concentration of the series differs between compounds; nearly all actives have a fitted effect of over 50% in size. In a few lines: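 HEK293 cells mixed with RealTime-Glo reagents (NanoLuc plus cell-permeant prosubstrate) at 600 cells/well, preincubated 5 h at 37 C/5% CO2, then given 23 nL compound in DMSO. Nonlytic luminescence from viable cells was read at 0, 8, 16, 24, 32 and 40 h.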
The nature of test [7]: A CellTox Green Cytotoxicity Assay to monitor cytotoxicity in HEK293 cells - 16 hour (AID 1224888). Note: nearly all actives have a fitted effect of over 35% in size. In a few lines: as §1
Test [8] is described as follows: qHTS RealTime-Glo MT Cell Viability Assay in HepG2 cells - 0 hour (AID 1224889). Note: nearly all actives have a fitted effect of over 50% in size. The gist of the method: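 HepG2 cells (600/well) were dispensed with RealTime-Glo reagents, incubated 5 h at 37 °C, then treated with compounds in DMSO for up to 40 h. Nonlytic NanoLuc luminescence reflecting viable cells was read at each stated time point.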
A short description of test [9]: A CellTox Green Cytotoxicity Assay to monitor cytotoxicity in HepG2 cells - 8 hour (AID 1224890). Note: nearly all actives have a fitted effect of over 45% in size. The gist of the method: as §2
Test [10] can be described thus: qHTS assay to identify small molecule antagonists of the estrogen receptor alpha (ER-alpha) signaling pathway using the BG1 cell line in the presence of 0.1 nM 17-beta-estradiol - cell viability counter screen (AID 1259241). Note: nearly all actives have a fitted effect of over 40% in size. The gist of the method: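 Viability in VM7Luc4E2 cells after 22 hr compound exposure under 0.1 nM 17beta-estradiol stimulation, by CellTiter-Fluor.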

Test [11] can be described thus: qHTS assay to identify small molecule phospholipidosis (PLD) inducers (AID 1259344; active = well fitted curve in the direction sought with a large enough effect; an effect the other way counts as inactive or inconclusive). The gist of the method:
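HepG2 cells, 900/well, treated with compound plus LipidTOX Red for 24 h at 37 C; amiodarone positive and DMSO negative controls. Fixed with paraformaldehyde/Hoechst, then high-content imaging scored LipidTOX pit count and integrated intensity per well and per cell.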

Test [12] is described as follows: qHTS assay to identify small molecule HDAC inhibitors (AID 1259364). Note: top concentration of the series differs between compounds; nearly all actives have a fitted effect of over 45% in size. The gist of the method: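 Wild-type HCT-116 cells were plated overnight, exposed to compounds for 2 h at 37 °C, then given HDAC-Glo class I/II luminogenic reagent for 30 min at room temperature before luminescence was read.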
The nature of test [13]: qHTS assay to identify small molecule HDAC inhibitors - cell viability counter screen (AID 1259365). The gist of the method:
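Cytotoxicity was gauged in wild-type HCT-116 cells after a brief 2hr treatment with DMSO-dissolved compounds at 37C and 5% CO2, using CellTiter-Glo luminescence developed for 30min at room temperature.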

The nature of test [14]: qHTS assay to identify small molecule agonists of the sonic hedgehog signaling (Shh) pathway - cell viability counter screen (AID 1259366). Note: nearly all actives have a fitted effect of over 50% in size. The gist of the method: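 Stable Gli1-Luc NIH/3T3 clone, 2,000 cells/well. Compound exposure 24hr at 37C. Read-out: CellTiter-Fluor fluorescence.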
Test [15] in a line: qHTS assay to identify small molecule antagonists of the sonic hedgehog signaling (Shh) pathway - cell viability counter screen (AID 1259367). Note: nearly all actives have a fitted effect of over 55% in size. In a few lines:
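NIH/3T3-derived Gli1-Luc reporter cells, 2,000/well, plated 4 hr before compound addition, then stimulated with conditioned medium for 24 hr at 37C. Viability measured in the same wells by CellTiter-Fluor fluorescence, reagent added at 23 hr for 1 hr.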

Test [16] can be described thus: qHTS assay to identify small molecule agonists of the sonic hedgehog signaling (Shh) pathway (AID 1259368; calls by dose curve; note: series mostly up to about 92 µM; nearly all actives have a fitted effect of over 15% in size). The gist of the method: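 NIH/3T3-derived 3T3Gli1-Luc cells carrying a stably integrated Gli1 response element–firefly luciferase reporter were plated, left 4 hr at 37 C, then given compounds in DMSO for 24 hr. Luminescence was read 30 min after adding luciferase reagent.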

Test [17] addresses Estrogen receptor (Homo sapiens) (UniProt P03372). The test can be described thus: qHTS assay to identify small molecule antagonists of the estrogen receptor alpha (ER-alpha) signaling pathway using the BG1 cell line in the presence of 0.1 nM 17-beta-estradiol (AID 1259244). Note: nearly all actives have a fitted effect of over 50% in size. In a few lines: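 VM7Luc4E2 cells (endogenous full-length ER-alpha, stable 4xERE-luciferase) were grown 5 days in phenol red-free medium with charcoal-stripped FBS, then exposed 22 h at 37C to compounds plus 0.1 nM (final) 17beta-estradiol; ONE-Glo luminescence read-out.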

Test [18] is described as follows: qHTS assay to identify small molecule antagonists of the androgen receptor (AR) signaling pathway using the MDA cell line in the presence of 0.5 nM R1881 - cell viability counter screen (AID 1259242). Note: nearly all actives have a fitted effect of over 45% in size. The gist of the method: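 MDA-kb2 cells (human breast carcinoma, stably carrying MMTV-luciferase reporter) were exposed to compounds with 0.5 nM R1881 (final) for 16 hr at 37C, 0% CO2; viability then read as live-cell protease fluorescence (CellTiter-Fluor, 30 min) in the same wells.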

Inconclusive results are not listed. Some compounds were tested as several samples or in several runs, with calls that do not always agree. Activity calls are given as the source filed them. Unless noted, calls come from the whole dose curve; as a rule, active = well fitted curve in the direction sought with a large enough effect in the repeat runs; inconclusive = weak or mixed curves; inactive = no such curve, though single readings can be large; an effect the other way counts as inactive or inconclusive.

This passage reports Potency and outcome results from PubChem BioAssay (Tox21).

Sequence of Estrogen receptor (Homo sapiens) (P03372 whole entry, looked up): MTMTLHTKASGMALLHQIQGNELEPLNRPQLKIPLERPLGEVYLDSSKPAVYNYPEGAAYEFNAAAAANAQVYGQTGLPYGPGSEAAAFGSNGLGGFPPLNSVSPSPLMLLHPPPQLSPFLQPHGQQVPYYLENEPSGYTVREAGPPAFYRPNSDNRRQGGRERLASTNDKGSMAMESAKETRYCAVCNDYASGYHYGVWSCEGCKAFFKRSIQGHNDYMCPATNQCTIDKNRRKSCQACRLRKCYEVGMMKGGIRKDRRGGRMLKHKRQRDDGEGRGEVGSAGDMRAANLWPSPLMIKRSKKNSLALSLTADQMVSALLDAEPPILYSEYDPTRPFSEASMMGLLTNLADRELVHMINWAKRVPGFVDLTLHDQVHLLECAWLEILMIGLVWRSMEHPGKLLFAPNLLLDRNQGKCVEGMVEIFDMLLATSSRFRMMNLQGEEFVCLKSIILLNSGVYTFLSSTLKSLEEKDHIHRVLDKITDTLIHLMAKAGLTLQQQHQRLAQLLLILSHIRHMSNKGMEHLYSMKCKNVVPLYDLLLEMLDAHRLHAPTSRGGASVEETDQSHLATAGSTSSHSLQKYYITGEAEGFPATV

With `CCCCCCCCCCCCCCCC(=O)O`, the Potency result in test [1], in [2], in test [3], in [4], in test [5] and in test [6] was “inactive” throughout. For the same molecule, the Potency result in [7], in test [8], in test [9], in test [10], in [12] and in test [14] was “inactive” throughout. Also, the Potency entry in test [15] was “inactive”. The call in test [11], in [13] and in [16] was inactive.

As for `CC(=O)NS(=O)(=O)c1ccc(N)cc1`, the Potency entry in [1], in test [2], in [3], in [4], in [5] and in test [6] was “inactive” in each case. Besides, the Potency entry in test [7], in test [9], in test [10], in test [17], in [12] and in [14] was “inactive” throughout. Besides, the Potency result in test [15] is “inactive”. The outcome in [11], in test [13] and in test [16] was inactive.

Consider `NC(N)=NC(=O)c1nc(Cl)c(N)nc1N`, for which the Potency result in test [1], in test [2], in [3], in test [4], in [5] and in test [6] was “inactive” throughout. Besides, the Potency result in test [7], in test [9], in test [10], in [17], in test [12] and in [14] was “inactive” in each case. In test [15], the Potency entry is “inactive”. For the same molecule, the outcome in test [11], in test [13] and in [16] was inactive.

Regarding `CCOc1ccc(NC(=O)CC(C)O)cc1` (stereo not drawn), the Potency entry in [1], in test [2], in [3], in test [4], in test [5] and in test [6] was “inactive” in each case. In addition, the Potency entry in test [7], in [8], in test [9], in test [10], in test [12] and in [14] was “inactive” in each case. For the same molecule, the Potency result in test [15] is “inactive”. Besides, the molecule was called inactive in test [11], in test [13] and in [16].

Turning to `CCCCC1C(=O)N(c2ccccc2)N(c2ccccc2)C1=O`, the Potency entry in [1], in test [2], in test [3], in test [4], in test [5] and in test [6] was “inactive” in each case. The Potency result in test [7], in [9], in [10], in [17], in [12] and in [14] was “inactive” in each case. In [15], the Potency entry is “inactive”. The molecule was called inactive in test [11], in [13] and in test [16].

On to `COc1ccc2[nH]cc(CCNC(C)=O)c2c1`, for which the Potency result in test [1], in [2], in test [3], in test [4], in test [5] and in [6] was “inactive” throughout. The Potency entry in test [7], in test [9], in test [10], in [17], in test [12] and in test [14] was “inactive” in each case. Also, the Potency entry in [15] is “inactive”. The outcome in test [11], in test [13] and in test [16] was inactive.

Regarding `CCCC(O)C(CC)CO` (stereo not drawn), the Potency result in test [1], in test [2], in test [3], in test [4], in test [5] and in [6] was “inactive” each time. The Potency entry in test [7], in test [9], in [10], in test [17], in [12] and in test [14] was “inactive” each time. Besides, in test [15], the Potency result is “inactive”. Further, the outcome in test [11], in [13] and in [16] was inactive.

In the case of `NS(=O)(=O)c1cc(C(=O)O)c(NCc2ccco2)cc1Cl`, the Potency entry in test [1], in test [2], in test [4], in test [5], in [7] and in test [9] was “inactive” throughout. Also, the Potency entry in [10], in [18], in [17], in [12], in test [14] and in test [15] was “inactive” in each case. Further, the Potency in test [3] was 19.6 µM (active) and inactive. Moreover, the molecule was called inactive in test [11], in test [13] and in test [16].
